From PubChem
Compounds with a hit are over-represented: about 1.3% of the library has one in this group of screens.
UGM FP inh: blocks M. tuberculosis UGM enzyme; P9WIQ1; purified UGM, fluorescence polarization probe displacement; inhibition, % at 10 µM; actives 0.06% (n = 320,000); AID 504406; in the data active = inhibition above about 10%, passing the limit was not always enough
Target sequence (P9WIQ1 whole entry, looked up): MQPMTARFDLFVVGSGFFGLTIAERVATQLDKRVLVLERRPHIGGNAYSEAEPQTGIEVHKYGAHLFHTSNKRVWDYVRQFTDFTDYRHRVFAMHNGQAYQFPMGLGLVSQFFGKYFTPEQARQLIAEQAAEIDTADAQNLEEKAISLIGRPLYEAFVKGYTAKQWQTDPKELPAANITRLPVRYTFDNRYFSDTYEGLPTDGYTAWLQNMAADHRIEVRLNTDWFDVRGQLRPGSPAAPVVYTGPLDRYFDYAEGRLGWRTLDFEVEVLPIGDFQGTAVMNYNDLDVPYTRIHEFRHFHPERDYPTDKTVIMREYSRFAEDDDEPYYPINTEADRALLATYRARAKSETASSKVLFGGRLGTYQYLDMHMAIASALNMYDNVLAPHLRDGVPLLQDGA
FadD28 FP inh: inhibitors of Mycobacterium tuberculosis FadD28 bisubstrate binding; FadD28 bisubstrate probe binding, fluorescence polarization; inhibition, % at 12.5 µM; actives 0.22% (n = 360,000); in the data active = inhibition above about 8.5%, passing the limit was not always enough
Rv3671c inh: inhibitors of M. tuberculosis serine protease Rv3671c. P9WHR9. inhibition, % at 5.96 µM. actives 0.048% (n = 320,000). AID 2606; in the data active = inhibition above about 38%;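 note: extracellular domain of Rv3671c used as enzyme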
BJeLR viability: kills HRASV12-expressing BJeLR cells; BJeLR (HRASV12) viability, CellTiter-Glo ATP luminescence, 48 h; inhibition, % (no concentration beside the values); actives 0.17% (n = 300,000); in the data active = inhibition above about 50%
PrP UTR inh: suppresses PrP 5' UTR mRNA reporter expression | cell-based PrP 5' UTR mRNA reporter, plate reader | inhibition, % (concentration not given with the values) | actives 0.35% (n = 340,000); in the data active = inhibition above about 52%
RecA splice inh: inhibitors of M. tuberculosis RecA intein splicing. P9WHJ3. cell-free RecA intein splicing, fluorescence. inhibition, % (concentration not given with the values). actives 0.75% (n = 290,000); in the data active = inhibition above about 30%
GFP chromophore: counter-screen GFP chromophore formation inhibition. EC50, µM. cell-free GFP chromophore formation, fluorescence. shares compounds with RecA splice inh. actives 83% (n = 2,100); call rule not given here
Large screens that a line does not name were inactive (follow-up assays come after a bar, where shown).

Cc1ccc(-n2nc(C(=O)NN)c(C)c(C#N)c2=O)cc1Cl	none
O=C(CSc1nnc(-c2ccncc2)o1)Nc1cc(F)ccc1F	none (no result: BJeLR viability, RecA splice inh)
COc1ccc(CCNC(=O)CCc2cc(OC)c(OC)c(OC)c2)cc1	none
COc1cccc(-n2nc(C#N)c(Cl)cc2=O)c1	RecA splice inh 73 (no result: UGM FP inh, Rv3671c inh) | GFP chromophore 21
COC1=C(N)C(=O)c2nc(-c3nc(C(=O)O)c(C)c(-c4ccc(OC)c(OC)c4O)c3N)ccc2C1=O	none (no result: UGM FP inh, FadD28 FP inh, BJeLR viability, RecA splice inh)
c1ccc2c(c1)Sc1cnccc1N2CC1CO1 (configuration not stated)	none (no result: UGM FP inh, Rv3671c inh, BJeLR viability, PrP UTR inh, RecA splice inh)
COc1ccc(C2NC(=O)NC3=C2CCc2ccccc23)cc1 (configuration not stated)	RecA splice inh 46.6 | GFP chromophore 32.7
Cc1cccc(CS(=O)(=O)c2ncc(Cl)c(C(=O)NCc3ccc4c(c3)OCO4)n2)c1	RecA splice inh 51 | GFP chromophore 11
O=C(Nc1ccc2c(c1)OCCO2)C(c1ccnc2ccccc12)N1CCN(C/C=C/c2ccccc2)CC1 (configuration not stated)	none (no result: UGM FP inh, Rv3671c inh, BJeLR viability, PrP UTR inh, RecA splice inh)
CCN(CC)S(=O)(=O)c1ccc(NN=C(C#N)C#N)cc1	RecA splice inh 38 | GFP chromophore 27
O=C1C=Cc2ccccc2C1=O	RecA splice inh 39 (no result: FadD28 FP inh) | GFP chromophore 9.1
CC(=O)N1CCC2(CC1)C(C#N)=C(N)Oc1n[nH]c(C)c12	RecA splice inh 78.6 | GFP chromophore 14.9
CCC(=O)N(Cc1cc(=O)[nH]c2ccccc12)c1ccccc1	none
C/C(CC(=O)Nc1cc(C)ccn1)=N\NC(=O)c1cccc(F)c1	RecA splice inh 43.4 | GFP chromophore 33.1
Cc1ccc(Sc2ccc(NC(=O)CCl)cc2)cc1C	RecA splice inh 65.7 | GFP chromophore 7.34
COc1ccc(Nc2ccc3c(c2)=NC2(CCCCC2)[N+]=3[O-])cc1	RecA splice inh 79 | GFP chromophore 10
COc1cccc(NC(=O)c2nc(S(C)(=O)=O)ncc2Cl)c1	RecA splice inh 63 | GFP chromophore 25
COc1ccc2c(COC(=O)c3ccc(C)c(S(=O)(=O)N4CCOCC4)c3)cc(=O)oc2c1	none (no result: UGM FP inh, Rv3671c inh, BJeLR viability, RecA splice inh)
COc1ccc(C2CC(c3cccs3)=NN2C(=O)CCl)cc1OC (configuration not stated)	RecA splice inh 77 | GFP chromophore 4.5
O=C(O)CN1C(=O)/C(=C\c2cccc(OCc3ccc(Cl)cc3Cl)c2)SC1=S	RecA splice inh 40.5 (no result: Rv3671c inh) | GFP chromophore 21.4
CC(=O)NC(c1cccc(F)c1)c1nc(-c2cccs2)cs1 (configuration not stated)	none (no result: UGM FP inh, Rv3671c inh, BJeLR viability, PrP UTR inh, RecA splice inh)
CCC(CC)C(=O)Nc1cccc(-c2ccc3nncn3n2)c1	none
CC1=NNC(=O)C1C(c1ccc(F)cc1)C(C#N)C#N (configuration not stated)	RecA splice inh 85 | GFP chromophore 17
CC(C)(C)NS(=O)(=O)c1ccc(CCC(=O)NCc2ccccn2)cc1	none
FC(F)(F)c1ccc(-c2cccc3c2C2CC3CCN2Cc2ccc3c(c2)OCO3)cc1 (configuration not stated)	none (no result: UGM FP inh, Rv3671c inh, BJeLR viability, PrP UTR inh, RecA splice inh)
CC(=O)Nc1ccc(NC(=O)CSc2ncc(C(=O)Nc3ccc(Cl)cc3)c(=O)n2C)cc1	none
Nc1cc(=O)[nH]c(SCCSc2ccccc2F)n1	none
CCOC(=O)C1=C(C)NC(=O)NC1c1ccc(OC(=O)c2ccco2)c(OC)c1 (configuration not stated)	none
CCCn1cc(S(=O)(=O)c2ccccc2)c(=O)c2cc(CC)ccc21	none
COC(=O)c1ccccc1NC(=O)CSc1nnc(-c2ccc(C)cc2)o1	none (no result: UGM FP inh, FadD28 FP inh, Rv3671c inh, PrP UTR inh)
CCOc1ccccc1C1CC(=O)Nc2cc3c(cc21)OCO3 (configuration not stated)	none
Cc1[nH]nc2c1C(c1cn[nH]c1-c1ccc(F)cc1)C(C#N)=C(N)O2 (configuration not stated)	RecA splice inh 65 | GFP chromophore 18
Nc1ccccc1S(=O)(=O)NC1=NCCCCC1	RecA splice inh 30 | GFP chromophore inactive
CCCCCCn1c(N2CCC(C(N)=O)CC2)nc2c1c(=O)n(C)c(=O)n2C	RecA splice inh 47 | GFP chromophore inactive
COc1ccc(CNc2ccc3cn[nH]c3c2)c(OC)c1OC	RecA splice inh 46 | GFP chromophore 1.2
O=[N+]([O-])c1cc([N+](=O)[O-])c2c(=Nc3ccccc3)n(-c3ccccc3)n(O)c2c1	RecA splice inh 74.1 | GFP chromophore 4.08
Cc1ccc2nc(SC(C)C(=O)N3CCCC3)[nH]c2c1 (configuration not stated)	none
CCc1ccc(NC(=O)c2nc(S(=O)(=O)Cc3ccccc3)ncc2Cl)cc1	RecA splice inh 39 | GFP chromophore 2.2
N#CC1=C(N)Oc2n[nH]c(-c3cccs3)c2C1c1ccccc1C(=O)O (configuration not stated)	RecA splice inh 76.1 | GFP chromophore 12.2
N#CC(C#N)=NNc1ccc(-n2ccc(C(F)(F)F)n2)cc1	BJeLR viability 59.0, RecA splice inh 78.6 | GFP chromophore 6.4
CN(C)c1ccc(NC(=O)C(=O)C2C(=O)Nc3ccccc32)cc1 (configuration not stated)	none (no result: PrP UTR inh)
COc1ccc(S(=O)(=O)N2CCCCCC2)cc1NC(=O)CN1C(=O)CNC1=O	none (no result: BJeLR viability, RecA splice inh)
Cc1ccc(Nc2nc(-c3ccccc3)c(CC(=O)O)s2)cc1	none (no result: RecA splice inh)
CCCCN(C(C)=O)c1c(CC)nc2ccc(C(=O)NCCOc3ccc(OC)cc3)cn12	none (no result: UGM FP inh, Rv3671c inh, BJeLR viability, PrP UTR inh, RecA splice inh)
O=C(CCl)N(Cc1cc(=O)[nH]c2ccccc12)c1ccccc1	RecA splice inh 69 | GFP chromophore 11
O=C1c2ccccc2/C(=C\C#Cc2ccccn2)N1c1ccccc1	none (no result: BJeLR viability, RecA splice inh)
COc1ccccc1C(=O)NCCC(=O)Nc1nc2ccccc2[nH]1	none
O=C(O)CC1S/C(=N/N=C/c2ccc(-c3ccccc3[N+](=O)[O-])o2)NC1=O (configuration not stated)	RecA splice inh 43 | GFP chromophore 17
O=C(NC1C(=O)NNC1c1ccc(Cl)cc1)c1ccc(F)cc1 (configuration not stated)	RecA splice inh 70 | GFP chromophore 30
CCOCCCNC(=O)c1cc(Nc2ccc(OC)cc2OC)nc2ccccc12	none
CC1(C(=O)NS(=O)(=O)c2ccc(Br)cc2)CCN1C(=O)c1cccc(F)c1 (configuration not stated)	none (no result: UGM FP inh, Rv3671c inh, BJeLR viability, PrP UTR inh, RecA splice inh)
Cc1cccc(-c2noc(-c3ccc4c(c3)OCO4)n2)c1	none
